This note sets out measurements from PubChem BioAssay AID1628 (Sanford-Burnham Center for Chemical Genomics, 2009).

The whole screen tested about 190,000 compounds, of which about 930 (0.49%) were called active. The list shows a part of the results. Measured potencies and affinities stand elsewhere. Unmarked numbers belong to inactive results.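 Rule for the calls: active = z-score of insulin promoter reporter brightness in nuclei below -3 at 5 µM, with at least 500 cells counted; inconclusive = wells with under 500 cells, flagged as toxic or sparse; inactive = the rest.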

This assay can be described thus: decrease of insulin promoter-GFP reporter – imaging, high-content screening, mouse beta cells (AID 1628). The following applies: MIN6 insulin promoter GFP reporter, at 5 µM, hits give low values.
With `N#C/C(=C/c1ccc(N2CCOCC2)o1)c1nc2ccccc2[nH]1`, the z-score is 15.
With `O=C(CN1CCCCCCC1)N/N=C/c1ccc(F)cc1F`, the z-score is -7.88 (active).
The same measure for `CCN1CC=C2C(C#N)=C(N)C(C#N)(C#N)C(c3cc(Cl)ccc3Cl)C2C1` (stereo not drawn): 15.3; for `COCCSc1nnc(NC(=O)c2ccc([N+](=O)[O-])cc2)s1`: 0.48.
Next, `COc1cc(C)nc(N2CCCC(C(=O)Nc3cccc(Cl)c3C)C2)n1` (stereo not drawn): 3.87; `O=C(C1CC1)N1CCC(c2nc(-c3ccc(S(=O)(=O)NCC4CCCO4)cc3)no2)CC1` (stereo not drawn): -7.53 (active); `CCOC(=O)CC1C(=O)NCCN1c1nc2c(C)cccn2c(=O)c1/C=C1\SC(=S)N(CC(C)C)C1=O` (stereo not drawn): 16.9.
The same measure for `Cc1cc2c(ncn2C)c(NS(=O)(=O)c2ccccc2Cl)c1C`: -4.59 (active); for `Cc1nc2ccccn2c1-c1csc(NCc2ccco2)n1`: -9.7 (active); for `CCCN1C=CC(=C/C=C(\C#N)C(=O)OCC)C=C1`: 3.98.
As for `Nc1c(C(=O)c2cccs2)sc2nsc(SCCN3CCCCC3)c12`, the z-score was 8.75.
Next, `O=C(O)c1ccccc1-c1ccccc1C(=O)NNc1ccccc1`: -3.66 (active); `NC(=O)c1ccc(N2CCN(c3ccc(O)cc3)CC2)c([N+](=O)[O-])c1`: -3.43 (active); `Cc1nc([N+](=O)[O-])c(Br)n1CC(=O)c1cccc([N+](=O)[O-])c1`: 2.48.
`COc1ccc(-c2cc(=O)c3cc(OC)ccc3o2)cc1`: the z-score was -0.37.
The same measure for `CC(C)(C)c1ccc(OCC(=O)Nc2ccc3c4c(cccc24)C(=O)NC3=O)cc1`: 5.3; for `Cc1cc(/C=C2\SC(=S)NC2=O)c(C)n1-c1ccc(O)cc1`: 3.66.
Next, `Cc1ccccc1NC(=O)/C(=C\c1cccs1)NC(=O)c1ccco1`: -5.39 (active); `CCOC(=O)N1CCN(C(=O)NC2CCCCC2)CC1`: 3.74.
The same measure for `O=S(=O)(c1ccc(OCC(O)CN2CCN(c3ccc(F)cc3)CC2)cc1)N1CCOCC1` (stereo not drawn): -4.17 (active).
In the case of `CCOc1ccc(C2C(C(=O)O)c3ccccc3C(=O)N2CCN2CCOCC2)cc1` (stereo not drawn), the z-score is 4.94.
Next, `CCc1nc(Nc2ccc(N3CCN(C(C)=O)CC3)cc2)c2oc3ccccc3c2n1`: -4.54 (active).
Next, `N#C/C(=C\c1ccc(N2CCOCC2)o1)c1ccccc1`: 4.39.
Next, `CCOc1ccc2[nH]c(=O)c(CN(Cc3ccco3)C(CC)c3nnnn3Cc3ccccc3)cc2c1` (stereo not drawn): -2.78; `C=CCN1C(=O)/C(=C/c2ccc(N(C)C)cc2)S/C1=N\c1nnc(CC)s1`: 14.1.
Turning to `CC(=O)CCc1c(C)c2cccc(C)c2[nH]c1=O`, the z-score is -0.43.
The same measure for `Cc1cc(NC(=O)c2cccc(S(=O)(=O)N3CCCCCC3)c2)n(-c2ccccn2)n1`: -3.67 (active); for `O=C(NC1(C(F)(F)F)NC(=O)N(c2ccc(F)c(Cl)c2)C1=O)c1ccncc1` (stereo not drawn): 4.5; for `O=C(CSc1ccccn1)Nc1cccc2ccccc12`: 2.55.
On to `CCN(CC)c1ccc2cc(/C(N)=N/NC(=O)c3cccs3)c(=O)oc2c1`, for which the z-score was 7.11.
Take `CCN(CC)c1ccc2cc(C(N)=O)/c(=N\NC(=O)c3ccncc3)oc2c1`: the z-score is 5.56.
The same measure for `Cc1ccc(S(=O)(=O)CCC(=O)NCCN2C(=O)S/C(=C/c3ccc(F)cc3)C2=O)cc1`: -5.68 (active); for `COc1ccc2nc3ccccc3nc2c1`: -1.09.
Next, `C(=N\Nc1nc(-c2ccccn2)nc2ccccc12)/c1ccccc1`: -3.55 (active).
Next, `COc1cc(OC)c(OC)cc1/C=C1\Oc2cc(OS(C)(=O)=O)ccc2C1=O`: 5.02.
Consider `COC(=O)CCC(NC(=O)c1cc(C)oc1C)C(=O)OC` (stereo not drawn), for which the z-score is 0.79.
The same measure for `Cc1cc(C)nc(SCc2ccc(C(=O)N/N=C/c3cccc(O)c3O)cc2)n1`: -3.45 (active); for `CCOC(=O)Cn1c2ccc(F)cc2c2nc(C)sc21`: 3.68.
Next, `Cc1cc(C(=O)CSc2nnnn2-c2ccccc2)c(C)n1CC1CCCO1` (stereo not drawn): -1.4; `COc1ccc(/C=C(\C#N)C(=O)OCC(=O)Nc2c(C)cccc2C(C)C)cc1`: 3.36.
For `N#C/C(=C\C1=C(N2CCOCC2)C(=C/c2cccc([N+](=O)[O-])c2)/CC1)C(=O)Nc1ccccc1F`, the z-score was 3.07.
Next, `COc1ccccc1N1CCN(Cc2nc(N)nc(Nc3ccccc3)n2)CC1`: -3.17 (active); `COC(=O)[C@@H](NC(=O)Nc1cccc(OC)c1)C(C)C`: 3.01.
The same measure for `CC1(C#CC[N+]2(C)CCCCC2)CCC2C(O1)c1ccccc1OC2(C)C` (stereo not drawn): 3.38.
Next, `O=C(/C=C/c1cccs1)N1CCOCC1`: -5.7 (active).
As to `CCCCCn1c(=O)c(-c2nc3ccccc3[nH]2)c(O)c2ccccc21`, the z-score is -5.3 (active).
The same measure for `O=C1C2C3C=CC(C3)C2C(=O)N1CCc1ccccc1` (stereo not drawn): 3.33; for `C=CCn1c(SCC(=O)Nc2nccs2)nnc1-c1cc2cccc(OC)c2o1`: -3.45 (active); for `Cc1cc(C)c(C(=O)O)c(CC(C)(C)C(=O)O)c1`: 3.14.
The same measure for `N=c1c2c(-c3ccccc3)c(-c3ccccc3)oc2ncn1CCCN1CCOCC1`: -3.3 (active); for `CC1CCc2c(C(=O)N3CCN(S(=O)(=O)c4cccs4)CC3)csc2C1` (stereo not drawn): -3.81 (active); for `COc1ccc(C2C(C(=O)N3CCOCC3)CCC(=O)N2c2ccc(OC)cc2)cc1` (stereo not drawn): 3.73.
Next, `CCOc1ccc(NC(=O)NC2CC(=O)N(c3ccc(OC)cc3)C2)cc1` (stereo not drawn): 2.29; `CSC1=NC(C)(C)CC2(C)Nc3ccccc3N12` (stereo not drawn): -3.03 (active).
As for `CN(C)/C=N/c1sc2c(c1C#N)CCC2`, the z-score was -0.51.
As for `c1ccc2c(c1)oc1c(N3CCN(Cc4ccc5c(c4)OCO5)CC3)ncnc12`, the z-score was -6.44 (active).
As for `CCOc1cc2[nH]c(=O)n(CCC(=O)NCCc3ccc(OC)c(OC)c3)c(=O)c2cc1OCC`, the z-score was 1.44.
Next, `O=C(O)C1CC=CCC1C(=O)Nc1ccc(N2CCN(Cc3ccccc3)CC2)cc1` (stereo not drawn): -4.25 (active); `CCCCn1c(CCC(=O)O)nc2cc(S(=O)(=O)N(C)C)ccc21`: -3.06 (active).
`Cc1nn(C)cc1CNC(=O)c1cc2n(n1)C(C(F)(F)F)CC(c1cccs1)N2` (stereo not drawn): the z-score was -3.69 (active).
Next, `COc1ccc(N(CCN2C(=O)c3ccccc3C2=O)C(=O)c2cccc([N+](=O)[O-])c2)cc1`: 3.09; `Cc1sc2nc(C3CC3)nc(NCCNS(=O)(=O)c3ccccc3)c2c1C`: -0.22; `O=C(/C=C/c1ccco1)Oc1cc(Br)cc(/C=N/NC(=O)c2ccccc2O)c1`: -4.99 (active).
The same measure for `Cc1ccc(/C=[N+](\[O-])c2ccc(N(C)C)cc2)c2nsnc12`: 4.9.
The same measure for `Cc1ccc(S(=O)(=O)C(C#N)c2nc3ccccc3nc2N2CCC(C)CC2)cc1` (stereo not drawn): 3.75; for `COc1ccc(-c2nnc(SCC(=O)N(Cc3ccccc3)C(C)(C)C)o2)cc1OC`: -5.96 (active).
For the molecule `C=CCn1c(C)cc(C(=O)CSc2nnc(-c3cccc(S(=O)(=O)N(CC)CC)c3)o2)c1C`, the z-score was -3.66 (active).
Take `COc1ccccc1N1CCN(c2cc(C)nc3nc(C)nn23)CC1`: the z-score was 1.58.
Next, `Cc1cc(N2C(=O)c3ccccc3C2=O)n(C)n1`: 3.77.
Next, `CC(=O)NC(c1ccc(Cl)cc1)c1c(O)ccc2ccc(O)cc12` (stereo not drawn): 10.6; `COc1cccc(C(=O)CN2C(=O)C(C)(C)Oc3ccc(C(=O)N4CCCCCC4)cc32)c1`: 3.58.
In the case of `COc1cc2c3nnc(-c4ccccc4)c-3cn(Cc3ccccc3F)c2cc1OC`, the z-score is 12.9.
The same measure for `CC(C)OCCCn1c(NN)nc2ccccc2c1=O`: -4.32 (active).
Next, `Cc1ccc(S(=O)(=O)CCSc2nc(C)cc(C(F)(F)F)c2C#N)cc1`: 10.9.
Next, `CN1C=CC2=C(C#N)C(N)C(C#N)(C#N)C(c3ccccc3)C2C1` (stereo not drawn): 10.1.
In the case of `CCC(C)(C)n1nnnc1C(c1cccc(C#N)c1)N1CCN(c2cccc(C)c2C)CC1` (stereo not drawn), the z-score was -3.1 (active).
Next, `CC(=O)Nc1ccc(N2CCc3c(C)c(C#N)c4nc5ccccc5n4c32)cc1`: 3.8; `O=C(/C=C/c1cn(CC(O)CN2CCCCC2)c2ccccc12)c1cccs1` (stereo not drawn): 4.58.
The same measure for `Cc1cccc(OCCCCCn2ccnc2)c1C`: -4.58 (active).
In the case of `CCCN1C(=O)/C(=C/c2c(NCCCOC(C)C)nc3c(C)cccn3c2=O)SC1=S`, the z-score was 11.2.
Next, `COc1ccccc1NC(=O)Cn1cc(C(=O)c2ccco2)c2ccccc21`: -4.69 (active); `CCOc1ccc(NC(=O)Cn2c(=O)oc3ccccc32)cc1`: 3.64.
Next, `O=C(CN(C1CCCCC1)S(=O)(=O)c1ccccc1)NCc1ccco1`: 0.65; `CC(C)Cn1c(=O)c2c(nc3n2CCCN3CCc2ccccc2)n(C)c1=O`: -4.13 (active); `N#Cc1cccc(NC(=O)CSc2ccc3c4c(cccc24)C(=O)c2ccccc2-3)c1`: 4.94.
The same measure for `c1ccc(Cn2nnnc2C(c2ccccc2)N2CCN(c3nc4ccccc4s3)CC2)cc1` (stereo not drawn): -3.45 (active).
As to `CCC(Sc1nnc(C)s1)C(=O)Nc1nccs1` (stereo not drawn), the z-score is 1.54.
The same measure for `Cc1noc(/C=C/c2ccc(-c3ccccc3Cl)o2)c1[N+](=O)[O-]`: 8.03; for `Cc1[nH]ccc(=O)c1OCc1c(Cl)cccc1Cl`: -6.12 (active); for `COc1ccccc1NC(=O)CSc1nc2c(sc3ccccc32)c(=O)n1CCN(C)C`: 2.23.
The same measure for `COc1ccc(-c2n(Cc3ccccc3)c3ccccc3[n+]2Cc2ccccc2)cc1`: -8.43 (active); for `CC(C)(C)C(=O)c1sc2nc(-c3cccs3)cc(C(F)(F)F)c2c1N`: 13.8; for `COC(=O)c1cc(Nc2cc(C)c3ccc(O)cc3n2)cc(C(=O)OC)c1`: -3.19 (active).
